# Source: PubChem (National Center for Advancing Translational Sciences (NCATS))
# An excerpt weighted towards active compounds, which were near 4.8% of everything screened.
# ERK AVP inh: qHTS Assay for Inhibitors of the ERK Signaling Pathway using a Homogeneous Screening Assay; 72,000 tested, 0.99% active; Potency, µM (doses to about 57.5 µM), without a hit: at the top dose activity, negative = inhibition, most hits filed as inhibitors; HEK293-V1b, vasopressin-stimulated pERK AlphaScreen; also: % is scaled to controls: 0 for no effect and ±100 for the full control effect; nearly all actives have a fitted effect of over 55% in size
#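 HEK293 cells stably expressing V1b receptor, seeded overnight in 1% FBS, were treated with compounds for 30 min at 37C, then stimulated 5 min with 25 nM vasopressin; phospho-ERK read by AlphaScreen SureFire after lysis.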
# HEK293 cAMP cs: qHTS Assay for Agonists of the Thyroid Stimulating Hormone Receptor: Activators of Intracellular cAMP Concentrations in Parental HEK 293. parental HEK293 CNG cAMP sensor, membrane potential fluorescence. Potency, µM (top dose mostly 57.1 µM), inactives show at the top dose activation, most hits filed as activators. 73,000 tested, 2.5% active. AID 938, 2007; also: % of control where 0% means no effect; nearly all actives have a fitted effect of over 55% in size
#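 Parental HEK 293 cells stably expressing a modified CNG channel (no TSHR) report cAMP rise as membrane depolarization. Membrane potential dye with 100 uM RO 20-1724 was loaded for 60 min at room temperature, then compound added for 30 min; fluorescence read at 590 nm.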
# Casp7 inh: qHTS Assay for Allosteric/Competitive Inhibitors of Caspase-7; AID 889, 2007; Potency, µM (highest dose often 57.5 µM), inactives show at the top dose activity change, negative = inhibition, usual class: inhibitors; P55210; recombinant caspase-7, Ac-DEVD-AFC fluorescence rate; 75,000 tested, 0.02% active; active = well fitted inhibition curve with a large enough effect in the main read-out, with a control signal flat, not every such curve was filed as active; inconclusive = small, poorly fitted or top-dose-only effect, or a change in a side signal; also: % of control where 0% means no effect
# Casp1 inh: qHTS Assay for Allosteric/Competitive Inhibitors of Caspase-1 | Caspase-1 enzyme, Ac-WEHD-AFC fluorogenic rate | Potency, µM (top dose mostly 57.5 µM), for the others: top-dose activity change, negative = inhibition, actives largely listed as inhibitors | 75,000 tested, 0.03% active;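 also: plate controls were vehicle for no effect and no substrate for full effect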
# TSHR ag: qHTS Assay for Agonists of the Thyroid Stimulating Hormone Receptor; Thyrotropin receptor (Homo sapiens), P16473; HEK293-CNG-TSHR cells (CNG channel as cAMP sensor), membrane potential dye, cAMP; Potency, µM (series often up to 57.1 µM), for the others: at the top dose activation, usual class: activators; 73,000 tested, 0.48% active; AID 926, 2007; active = well fitted activation curve with a large enough effect in the main read-out, with a control signal flat, not every such curve was filed as active; inconclusive = small, poorly fitted or top-dose-only effect, or a change in a side signal; inactive = no such curve, though single readings can be large or run the other way; % of control where 0% means no effect;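 also: the control signal comes from parental cells without the receptor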
#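 cAMP rise detected as CNG-channel membrane depolarization by fluorescent dye (emission 590 nm), 30 min after compound, following 60 min dye loading containing 100 uM RO 20-1724 at room temperature. Cells: TSHR/CNG HEK 293, with parental CNG HEK 293 as control.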
# 15-hLO inh: qHTS Assay for Inhibitors of 15-hLO (15-human lipoxygenase). Polyunsaturated fatty acid lipoxygenase ALOX15 (Homo sapiens), P16050. purified 15hLO-1, xylenol orange hydroperoxide absorbance. Potency, µM (titrated, usually from 57.1 µM), for the others: at the top dose activity change, negative = inhibition, actives largely listed as inhibitors. 74,000 tested, 1.4% active. AID 887, 2007; also: % is scaled to controls: 0 for no effect and ±100 for the full control effect; nearly all actives have a fitted effect of over 55% in size
#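 Quantitative HTS in 25 mM Hepes pH 7.5 containing 0.01% Triton X-100: human 15hLO-1 at 40 nM, arachidonic acid at 50 uM, 6 min turnover. Product quantified via ferrous oxidation/xylenol orange, 573:405 nm absorbance ratio.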
# * = called active by the depositor; ? = inconclusive; . = not tested or not shown; ! = not active in a repeat; [ ] = remark or other dose. Unless noted, calls follow the shape of the dose curve; as a rule, active = well fitted curve in the direction sought with a large enough effect; inconclusive = small, poorly fitted or top-dose-only effect, or another doubt; inactive = no such curve, though single readings can be large; an effect the other way counts as inactive or inconclusive. Potency is read from the fitted curve at half-maximal effect.
SMILES,ERK AVP inh,HEK293 cAMP cs,Casp7 inh,Casp1 inh,TSHR ag,15-hLO inh
O=C1c2ccccc2-c2n[nH]c3cccc1c23,10µM*,?,?,.,?,-19%[25.6 µM]
CN(C)Cc1ccccc1-c1cc(-n2ccnc2)ncn1,9%,2%,0%,2%,8%,13µM*
CN(Cc1ccco1)c1nc(-c2ccoc2)nc2ccccc12,-16%,16µM*,-8%,-7%,?,13µM*
COc1ccc(-c2nc3cnc(N4CCOCC4)nc3n(-c3ccc(OC)cc3)c2=O)cc1,37%,1%,?,.,-3%,16µM*
Oc1cc(O)c2c(c1)O[C@@H](c1ccc(O)c(O)c1)[C@H](O[C@@]1(c3cc(O)c(O)c(O)c3)Oc3cc(O)cc(O)c3[C@H](O)[C@@H]1O)C2,-15%[11.5 µM],6%[11.4 µM],-17%[11.5 µM],-1%[11.5 µM],8%[11.4 µM],1µM*
COc1ccc(Oc2ncc3nc(-c4ccc(OC)cc4)c(=O)n(C)c3n2)cc1,9%,2%,-9%,-4%,-6%,3%
COc1ccc(C(C)=O)cc1COC(=O)c1ccc2c(c1)OCO2,25%,32µM*,-2%,1%,?,-19%
O=C1c2c(O)cc(O)cc2O[C@@H](c2ccc(O)c(O)c2)[C@H]1O,37%,9%,1%,3%,13%,13µM*
COc1ccc(Cl)cc1C(=O)Nc1ccc(NC(=O)c2ccco2)cc1,-27%,-2%,-2%,-2%,20%,-14%
CCCCN1CCCC[C@H]1C(=O)Nc1c(C)cccc1C,-17%[25.7 µM],?,1%[25.7 µM],-1%[25.7 µM],?,5%[25.6 µM]
CN(C)C(=O)c1ccc(-c2ccc3ncnc(NCc4cccs4)c3c2)cc1,32µM*,1%,?,-6%,14%,24%
Nc1ncnc2c1ncn2C1OC(COP(=O)(O)O)C(O)C1O (stereo not given),2%,.,3%,0%,.,-15%
O=C1c2ccccc2NC(c2ccncc2)N1c1ccccn1 (stereo not given),8%,7%,?,.,12%,11%
Nc1ccc(N=Nc2c(S(=O)(=O)O)cc3ccccc3c2S(=O)(=O)O)cc1,2%[11.5 µM],3%[11.4 µM],-3%[11.5 µM],0%[11.5 µM],-3%[11.4 µM],8%[11.4 µM]
Cc1cccc(N2C(=O)c3cccc4c(N(C)CCO)ccc(c34)C2=O)c1,24%,0%[11.4 µM],?,.,8%[11.4 µM],-14%[11.4 µM]
CC1CC[C@@]2(OC1)OC1CC3C4CC[C@H]5CC(O)CC[C@@]5(C)C4CC[C@]3(C)C1C2C (stereo not given in full),20%,.,3%,-2%,.,2%
O=c1c2c3nc4ccccc4nc3n(CCN3CCOCC3)c2ncn1CCN1CCOCC1,-8%,3%,-9%,-9%,-1%,8%
COc1ccc(OC)c(NC(=O)c2cc3sccc3n2C)c1,-14%,25µM*,1%,-1%,?,-10%
CN(Cc1ccco1)c1ncncc1-c1cccc(NS(C)(=O)=O)c1,-2%,?,-2%,-2%,?,?
Cc1ccc(NC(=O)CSCC(N)=O)cc1C,-15%,14%,?,?,26%,6.3µM*
Cc1noc(C)c1C(=O)Nc1nc(C23CC4CC(CC(C4)C2)C3)cs1,20µM*,4%,-1%,-5%,13%,-28%
CC1(C)Cc2ccccc2-c2nnc(SCC(=O)Nc3nc4ccccc4s3)n21,53%,5µM*,-4%,-5%,?,?
COc1ccccc1N1C(=O)c2ccccc2NC1c1ccncc1 (stereo not given),-25%,15%,-4%,-5%,23%,20µM*
Cc1cc(C)nc(SCNC(=O)c2ccc(F)cc2)n1,-3%,-3%,0%,1%,-6%,-18%
Cc1cccc(NC(=O)c2sc3nc(-c4ccc(F)cc4)cn3c2C)n1,25%,20µM*,-25%,.,?,-13%
SMILES,ERK AVP inh,HEK293 cAMP cs,Casp7 inh,Casp1 inh,TSHR ag,15-hLO inh
CCNc1ncc2nc(C)c(=O)n(Cc3ccc(F)cc3)c2n1,-18%,15%,-13%,-9%,-1%,7%
O=C(c1cc2c(s1)-c1ccccc1OC2)N1CCCC1,1%,15%,-21%,-12%,22%,2%
O=C(c1ccncc1)N1CCC2(CC1)CN(c1cccc(-c3ccccc3)c1)C2,-28%,?,-1%,-3%,?,-4%
CCOC(=O)C1=C(C)NC(=O)NC1c1ccc(OC(C)C(=O)O)c(OC)c1 (stereo not given),-24%,?,?,.,?,25µM*
O=C1Cn2c(nc3ccccc32)N1c1ccccc1F,-20%,10%,-1%,-2%,0%,5%
CN1CCN(CCCN2c3ccccc3Sc3ccc(C(F)(F)F)cc32)CC1,25µM*!,7%[11.4 µM],-1%[11.5 µM],2%[11.5 µM],-3%[11.4 µM],?
CC(C)Nc1oc(-c2cccc3ccccc23)nc1C#N,-29%,-15%,?,.,-5%,4µM*
O=C(CCCN1CCC(O)(c2cccc(C(F)(F)F)c2)CC1)c1ccc(F)cc1,17%,7%,1%,2%,-38%,-1%
COc1cc(-c2nnc(COc3ccc4cc(Br)ccc4c3)o2)cc(OC)c1OC,-11%,11%,-3%,-2%,21%,1%
COc1ccc(-c2nnc(CSc3nc4ccccc4c(=O)n3C)o2)cc1OC,?,25µM*,7%,-1%,?,0%
CC1=C(C(=O)N(C)Cc2ccccc2)C2(CCC(C)CC2)OC1=O (stereo not given),40%,6.3µM*,-2%,-2%,?,-3%
CCCC[C@@H]1C[C@H]1C(NC(=O)c1ccccc1)c1ccc(C(F)(F)F)cc1 (stereo not given in full),-6%,3.2µM*,0%,0%,?,.
Cc1cccc(CNc2cc(-c3ccccc3CN(C)C)ncn2)c1,?,29%,0%,2%,28%,-5%
CSc1ccc(C2C(C#N)=C(N)Oc3c2ccc(=O)c2c(C)oc(C)c32)cc1 (stereo not given),?,0%,-27%,-20%,6%[11.4 µM],16µM*
O=C(Nc1ccc(Cl)cc1C(=O)Nc1ccc(Br)cn1)c1ccco1,-6%,20µM*,-1%,0%,?,?
CCOC(=O)c1ccc(Oc2nc(NC(C)(C)C)nc(N(C)C)n2)cc1,-4%,25µM*,-4%,-5%,?,-13%
CSc1cc2c(cc1C(F)(F)F)N(C(=O)Nc1cccnc1)CC2,-9%,-1%,0%,0%,-6%,4%[25.6 µM]
